Bioassay records deposited in PubChem by National Center for Advancing Translational Sciences (NCATS).
A selection: hits, their analogues and other compounds. The true share with any hit is near 19%.
IL-1B inflam inh = inflammasome signaling inhibition, IL-1 beta readout; THP-1 LPS/ATP IL-1B secretion, AlphaLISA, 16 h; hits give low values; activity change, % at 57.5 µM; hit rate 4.7% among 360,000; in the data active = activity change below about -50%; inconclusive = mostly about -30% to -49%
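THP-1 cells pretreated 1 hr with compounds (up to 57.5 uM final), then stimulated with LPS (250 ng/mL final) plus ATP (1.25 mM final); secreted IL-1B measured by AlphaLISA after 16 hr, decreased signal indicating inhibition.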
Giardia killer = Giardia lamblia killing. Giardia lamblia trophozoite viability. activity change, % at 7.66 µM, hits read low. hit rate 0.15% among 340,000. AID 540267; in the data active = activity change below about -80%; inconclusive = between about -30% and that limit;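 also: parasites exposed to compound for two days anaerobically before the ATP read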
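Compounds were tested on trophozoites seeded at 100 cells/well and held 48 hrs at 37 deg C anaerobically. An ATP-based luminescent kit measured the remaining live cells.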
TDP1 block = blocks human tyrosyl-DNA phosphodiesterase 1; Potency, µM (series often up to 130 µM), most hits filed as inhibitors; hit rate 0.28% among 350,000; recombinant TDP1, AlphaScreen DNA substrate cleavage; also: nearly all actives have a fitted effect of over 40% in size
Target sequence (Q9NUW8 whole entry, looked up): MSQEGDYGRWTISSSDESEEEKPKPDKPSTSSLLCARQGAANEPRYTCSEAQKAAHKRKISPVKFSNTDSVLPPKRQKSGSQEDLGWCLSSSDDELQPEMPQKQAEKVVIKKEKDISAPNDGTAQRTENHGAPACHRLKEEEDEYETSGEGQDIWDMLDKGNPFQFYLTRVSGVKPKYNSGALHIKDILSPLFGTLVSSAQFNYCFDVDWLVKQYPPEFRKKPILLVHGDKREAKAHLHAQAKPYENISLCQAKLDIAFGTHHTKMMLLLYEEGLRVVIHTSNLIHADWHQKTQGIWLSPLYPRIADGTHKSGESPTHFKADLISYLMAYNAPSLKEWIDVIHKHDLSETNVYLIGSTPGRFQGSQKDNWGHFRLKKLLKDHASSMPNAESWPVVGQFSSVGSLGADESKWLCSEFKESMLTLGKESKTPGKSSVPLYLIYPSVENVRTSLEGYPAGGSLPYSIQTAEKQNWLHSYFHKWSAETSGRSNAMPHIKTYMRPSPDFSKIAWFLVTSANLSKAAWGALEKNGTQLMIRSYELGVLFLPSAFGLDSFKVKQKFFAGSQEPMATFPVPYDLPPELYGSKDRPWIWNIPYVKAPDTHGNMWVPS
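Signal: AlphaScreen proximity between streptavidin donor and anti-FITC acceptor beads on intact substrate. Reaction: Tdp1 1 nM, substrate 15 nM final, 5 min RT after 15 min compound preincubation.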
DT40 TDP1 CPT = growth inhibition of DT40 Tdp1-/-;hTDP1 cells with camptothecin (screen for TDP1 inhibitors); chicken DT40 Tdp1-/-;hTDP1 cells + 20 nM CPT, ATP luminescence, 48 h; Potency, µM (series often up to 46.2 µM), hits mostly inhibitors; hit rate 12% among 420,000; also: nearly all actives have a fitted effect of over 55% in size
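Chicken DT40 Tdp1-/- cells complemented with human TDP1, 400 cells/well, exposed to compounds plus 20 nM camptothecin for at least 48 h at 37 C; viability read as ATP content by CellTiter-Glo luminescence.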
TDP1 cell noCPT = qHTS for Inhibitors of human tyrosyl-DNA phosphodiesterase 1 (TDP1): qHTS in cells in absence of CPT. DT40 Tdp1-/- hTDP1 cells, no CPT, ATP luminescence, 48 h. Potency, µM (titrated, usually from 46.2 µM), usual class: inhibitors. hit rate 15% among 420,000; also: nearly all actives have a fitted effect of over 55% in size
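DT40 Tdp1-/-;hTDP1 cells, no CPT (DMSO vehicle only), 400 cells/well; compounds pin-transferred; ≥48 hr, 37 °C; CellTiter-Glo 30 min RT dark, luminescence read.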
ELG1 repair inh = ELG1-dependent DNA repair inhibition | HEK293T ELG1-luciferase reporter, luminescence, 16 h; DNA damage induced by 5-fluorouridine | Potency, µM (top dose mostly 46.1 µM), hits mostly inhibitors | hit rate 2.3% among 330,000; also: nearly all actives have a fitted effect of over 55% in size
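Step one: seed 2,000 cells per well. Step two: pin-transfer compound or DMSO alongside 5-fluorouridine. Step three: incubate 16 hr, 37 °C, 5% CO2. Step four: add ONE-Glo, wait 30 min, read luminescence.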
Hits are given with their value; – = inactive; ? = inconclusive; · = no result shown; [ ] = another dose, or the depositor's remark. Unless noted, calls follow the shape of the dose curve; as a rule, active = well fitted curve in the direction sought with a large enough effect; inconclusive = small, poorly fitted or top-dose-only effect, or another doubt; inactive = no such curve, though single readings can be large; an effect the other way counts as inactive or inconclusive.

SMILES	IL-1B inflam inh	Giardia killer	TDP1 block	DT40 TDP1 CPT	TDP1 cell noCPT	ELG1 repair inh
O=S(=O)(N/N=C\C=C\c1ccccc1)c1ccc(Cl)cc1	–	–	–	–	–	–
CC1(C(=O)NCc2ccccc2)CSCC(=O)N1CCOc1ccccc1 (stereo not drawn)	–	·	·	–	–	·
O=C(NCc1ccco1)c1ccc(-c2ccc(F)c(F)c2)c2ccoc12	–	·	·	?	18.4µM	·
COc1cccc(/C=N/n2c(C)nc3ccccc32)c1OC	–	–	–	?	?	?
Cc1ccccc1OCCCCn1c(CO)nc2ccccc21	–	–	–	9.2µM	10.3µM	?
O=C1OCC2=C1C(c1ccc3c(c1)OCO3)c1cc3c(cc1O2)OCO3 (stereo not drawn)	–	–	·	2.06µM	2.31µM	·
CCOC(=O)c1ccc(NC(=O)c2ncn3c2C(=O)NC[C@@H]3C)cc1	–	·	·	?	?	·
CC1=CC(C)(C)N2C(=O)C3(SCC(=O)N3c3ccc(F)cc3)c3cc(C)cc1c32 (stereo not drawn)	–	–	–	29.1µM	10.3µM	–
CCOC(=O)N1CCN(S(=O)(=O)c2ccc3c(c2)SCC(=O)N3)CC1	–	–	–	?	?	20.6µM
O=C(CCC1N=C2c3ccccc3N=C(SCc3cccc(Cl)c3)N2C1=O)NCc1cccs1 (stereo not drawn)	·	·	–	11.6µM	20.6µM	·
O=C(O)Cn1nc(N2CCN(c3ccccc3)CC2)ccc1=O	·	·	–	–	–	·
COc1ccc(CN(C)CC(=O)Nc2c(C)cccc2C)c(OC)c1	–	–	–	?	?	–
COc1ccc(NC(=O)Cn2nnc(C(=O)NCCc3ccccc3)c2N)c(OC)c1	–	–	–	–	–	–
COc1ccc(CC(=O)N2CCc3cc(OC)c(OC)cc3C2COc2ccc3c(C)cc(=O)oc3c2)cc1OC (stereo not drawn)	·	·	–	–	–	·
Clc1ccc(CN2CCN(c3ccccc3)CC2)cn1	–	–	–	–	–	–
CCCc1cc(=O)n2[nH]c(SCc3ccc(Cl)cc3)nc2n1	-72	–	·	?	–	–
O=C(COc1ccccc1Cl)Nc1ccc(N2CCN(C(=O)c3ccccc3)CC2)cc1	–	–	–	18µM	15µM	13µM
COc1ccc(NC(=O)N2CCCC(c3nc(-c4ccc(OC)cc4)no3)C2)cc1 (stereo not drawn)	-54	–	–	?	?	–
O=C1N=C(N2CCOCC2)S/C1=C\c1ccncc1	–	–	·	–	–	–
O=C(NCCc1ccccc1)C1CCN(c2nc3ccccc3o2)CC1	–	–	–	–	–	?
Cc1ccc2nc(-c3ccc(C)o3)c(Nc3ccc(F)cc3)n2c1	·	–	–	–	?	·
COc1ccc(/C=C2\N=C(C)OC2=O)cc1OC	–	–	·	10.3µM	–	–
CCOc1ccc(/C=C/c2[nH]c(=O)[nH]c(=O)c2[N+](=O)[O-])cc1	–	–	·	–	–	–
CCOC(=O)N1CCN(c2ncc3c(n2)CC(c2ccc(Cl)cc2)CC3=O)CC1 (stereo not drawn)	·	·	–	·	·	·
Cc1ccc(NC(=S)N/N=C/c2ccc([N+](=O)[O-])s2)cc1	-73	?	–	?	?	–
SMILES	IL-1B inflam inh	Giardia killer	TDP1 block	DT40 TDP1 CPT	TDP1 cell noCPT	ELG1 repair inh
CNc1nc(NN)nc(Nc2ccccc2)n1	–	–	·	–	–	?
O=C(COc1ccccc1[N+](=O)[O-])Nc1ccc(-c2nc3ccccc3s2)cc1	·	·	–	21µM	21µM	·
COc1cccc(NC(=O)CSc2c3c(nc4ccccc24)CCCC3)c1	-96	–	–	23µM	21µM	–
COC(=O)[C@H](C)NC(=O)C/C=C\[C@@H](C)CO	·	·	–[21 µM]	·	·	·
CC1CCN(Cc2c(C(=O)N/N=C/c3ccccc3O)nnn2-c2nonc2N)CC1	–	–	–	8.2µM	7.3µM	?
CCN(CC)c1nc(-c2ccccc2)nc2ccccc12	?	–	–	15µM	?	?
COc1cc(N)c(Cc2nccc3cc(OC)c(OC)cc23)cc1OC	–	–	–	?	?	?
C=CCc1ccc(OCc2ccc(C(=O)O)o2)c(OC)c1	–	–	·	–	–	?
CCc1ccccc1NC(=O)N1CCOc2ccccc21	·	·	–	?	–	·
O=C(NCC1COc2ccccc2O1)c1c[nH]c2ccc(S(=O)(=O)N3CCOCC3)cc2c1=O (stereo not drawn)	–	–	–	11.6µM	13µM	?
O=C(Cn1ncc2c3ccccc3n(Cc3cccc(Cl)c3)c2c1=O)NC1CCCCCC1	·	·	–	8.2µM	6.51µM	·
COc1cccc(C(=O)Nc2nc3ccc(S(=O)(=O)N4CCCC4)cc3s2)c1	·	·	–	4.6µM	5.2µM	·
CC(=O)c1ccc(NC(=O)c2ccc(-c3ccc(Cl)cc3)o2)cc1	·	·	–[12.3 µM]	?	?	·
CC1CCN(c2ccc(/C=C(\C#N)c3nn(-c4ccccc4)c(N)c3C#N)cc2[N+](=O)[O-])CC1	–	–	–	18.4µM	8.2µM	?
CCOc1ccc(N(C(=O)c2ccc(S(=O)(=O)N3CCCC3)cc2)C2C=CS(=O)(=O)C2)cc1 (stereo not drawn)	–	–	–	–	–	–
COc1ccc(C(=O)NC(C(=O)NCc2ccccn2)C(C)C)cc1 (stereo not drawn)	–	–	–	–	–	–
NC(=O)c1ccc(N=Cc2ccc([N+](=O)[O-])s2)cc1	-108	–	–	5.2µM	3.3µM	?
O=C1N=C(N2CCOCC2)S/C1=C/c1cccs1	–	–	–	–	–	?
CCN(CCCNC(=O)C1CCCN(S(=O)(=O)CC)C1)c1cccc(C)c1 (stereo not drawn)	–	–	–	23µM	15µM	–
Cc1nc(C)c(-c2csc(Nc3ccc(Cl)cn3)n2)s1	–	·	·	18.4µM	?	·
Clc1ccc2nc[nH]c2c1	·	·	·	–	–	·
